# Experimental data as given in PubChem BioAssay (EPA / NIEHS).
# Records with an inconclusive call do not appear. The source made the active and inactive calls. Rule for the calls, unless noted: active = hit-call score of the fitted dose curve at least 0.9, where 1 is the maximum; inconclusive = response in the unintended direction; inactive = score below 0.9.
# Columns and labels:
# [1] = target: human Peroxisome Proliferator-activated Receptor alpha (PPARa), PPARA (gene 5465) (UniProt Q07869); test: ATG_PPARa_TRANS: Attagene TRANS-FACTORIAL HepG2 Assay for human Peroxisome Proliferator-activated Receptor alpha (PPARa) (AID 2283001)
# human Peroxisome Proliferator-activated Receptor alpha (PPARa), PPARA (gene 5465), sequence (Q07869 whole entry, looked up, the tested form may be a part): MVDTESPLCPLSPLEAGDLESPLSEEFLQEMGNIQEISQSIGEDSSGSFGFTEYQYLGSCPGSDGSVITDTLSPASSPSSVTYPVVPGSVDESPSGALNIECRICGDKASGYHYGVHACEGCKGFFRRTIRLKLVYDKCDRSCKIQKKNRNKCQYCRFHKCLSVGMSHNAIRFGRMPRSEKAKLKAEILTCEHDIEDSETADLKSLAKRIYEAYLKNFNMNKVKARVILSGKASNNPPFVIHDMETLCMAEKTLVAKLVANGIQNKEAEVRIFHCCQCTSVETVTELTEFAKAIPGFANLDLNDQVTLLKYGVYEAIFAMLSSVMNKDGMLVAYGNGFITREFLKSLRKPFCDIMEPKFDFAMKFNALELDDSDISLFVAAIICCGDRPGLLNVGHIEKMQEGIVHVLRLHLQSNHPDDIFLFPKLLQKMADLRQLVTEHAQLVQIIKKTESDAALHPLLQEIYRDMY
# How it was run: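 Exposure: 24 h, transiently transfected HepG2 cells. Endpoint: GAL4-UAS reporter mRNA, RT-PCR with capillary electrophoresis fluorescence. Baseline: DMSO; increases fitted.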
# [2] = target: human Retinoic Acid Receptor beta (RARb), RARB (gene 5915) (UniProt P10826); test: ATG_RARb_TRANS: Attagene TRANS-FACTORIAL HepG2 Assay for human Retinoic Acid Receptor beta (AID 2283004)
# human Retinoic Acid Receptor beta (RARb), RARB (gene 5915), sequence (P10826 whole entry, looked up): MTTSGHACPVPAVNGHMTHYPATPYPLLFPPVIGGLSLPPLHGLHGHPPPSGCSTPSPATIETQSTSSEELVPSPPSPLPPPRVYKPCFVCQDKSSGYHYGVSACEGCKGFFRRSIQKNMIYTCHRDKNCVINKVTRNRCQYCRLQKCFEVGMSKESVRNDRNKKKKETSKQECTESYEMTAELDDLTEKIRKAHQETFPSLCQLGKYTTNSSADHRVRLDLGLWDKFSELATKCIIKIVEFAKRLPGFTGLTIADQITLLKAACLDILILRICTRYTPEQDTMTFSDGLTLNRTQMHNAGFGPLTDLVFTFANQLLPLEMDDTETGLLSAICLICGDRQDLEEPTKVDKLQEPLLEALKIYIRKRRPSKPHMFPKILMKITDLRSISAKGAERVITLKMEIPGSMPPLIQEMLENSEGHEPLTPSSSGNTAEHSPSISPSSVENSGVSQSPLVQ
# How it was run: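 Transient transfection of HepG2 with multiple reporter units → chemical dosing, 24 h → total RNA isolation → RT with oligo(dT) → reporter-specific PCR, 6-FAM primer extension, HpaI digest → capillary electrophoresis. Positive direction vs DMSO control.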
# [3] = target: Peroxisome proliferator-activated receptor gamma (Homo sapiens) (UniProt P37231); test: ATG_PPARg_TRANS: Attagene TRANS-FACTORIAL HepG2 Assay for human Peroxisome Proliferator-activated Receptor-gamma (PPARg) (AID 2283007)
# Peroxisome proliferator-activated receptor gamma (Homo sapiens), sequence (P37231 whole entry, looked up, the tested form may be a part): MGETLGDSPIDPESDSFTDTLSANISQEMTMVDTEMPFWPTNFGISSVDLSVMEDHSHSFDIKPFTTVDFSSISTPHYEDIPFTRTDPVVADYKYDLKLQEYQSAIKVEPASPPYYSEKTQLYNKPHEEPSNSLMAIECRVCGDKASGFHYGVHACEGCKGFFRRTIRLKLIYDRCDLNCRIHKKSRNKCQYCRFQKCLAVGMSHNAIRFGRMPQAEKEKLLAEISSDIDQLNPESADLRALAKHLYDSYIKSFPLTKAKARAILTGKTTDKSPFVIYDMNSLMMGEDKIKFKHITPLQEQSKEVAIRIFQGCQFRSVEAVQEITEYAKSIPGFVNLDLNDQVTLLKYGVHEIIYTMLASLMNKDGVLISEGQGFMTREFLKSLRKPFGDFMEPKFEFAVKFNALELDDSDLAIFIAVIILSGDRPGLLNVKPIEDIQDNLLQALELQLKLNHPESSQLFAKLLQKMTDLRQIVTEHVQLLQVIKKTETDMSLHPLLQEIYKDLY
# How it was run: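 Liver-derived HepG2 cells expressing an exogenous NR-Gal4 chimera alongside GAL4-UAS reporter genes; 24 h exposure. Fluorescence of reporter RT-PCR products, separated by capillary electrophoresis, gives mRNA induction relative to DMSO.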
# [4] = target: Nuclear receptor subfamily 1 group I member 2 (Homo sapiens) (UniProt O75469); test: ATG_PXR_TRANS: Attagene TRANS-FACTORIAL HepG2 Assay for human Pregnane X Receptor (PXR) (AID 2283008)
# Nuclear receptor subfamily 1 group I member 2 (Homo sapiens), sequence (O75469 whole entry, looked up, the tested form may be a part): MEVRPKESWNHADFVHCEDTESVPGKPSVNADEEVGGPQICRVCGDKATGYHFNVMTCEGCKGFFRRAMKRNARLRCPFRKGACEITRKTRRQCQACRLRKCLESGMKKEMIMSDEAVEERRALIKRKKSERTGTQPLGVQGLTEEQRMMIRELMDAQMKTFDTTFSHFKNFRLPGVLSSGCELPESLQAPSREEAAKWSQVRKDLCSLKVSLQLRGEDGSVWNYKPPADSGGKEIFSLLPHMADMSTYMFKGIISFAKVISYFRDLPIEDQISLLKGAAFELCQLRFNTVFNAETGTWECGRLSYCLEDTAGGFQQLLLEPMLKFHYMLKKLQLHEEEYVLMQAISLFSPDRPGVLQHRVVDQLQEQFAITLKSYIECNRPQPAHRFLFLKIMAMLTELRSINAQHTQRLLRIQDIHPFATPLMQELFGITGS
# How it was run: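 HepG2 transfected (FuGene 6) with GAL4-UAS reporter units + PXR-Gal4 chimera; dosed 24 h. Total RNA → oligo(dT) RT → PCR → 6-FAM primer extension → HpaI cut → CE. Gain-of-signal vs DMSO.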
# [5] = target: human Retinoic Acid Receptor gamma (RARg), RARG (gene 5916) (UniProt P13631); test: ATG_RARg_TRANS: Attagene TRANS-FACTORIAL HepG2 Assay for human Retinoic Acid Receptor gamma (RARg) (AID 2283009)
# How it was run: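 Gain-of-signal relative to DMSO is reported from fluorescent capillary electrophoresis of RT-PCR reporter products. These came from HepG2 cells expressing transfected RARg-GAL4 chimeras with UAS reporters, harvested 24 h after dosing.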
# [6] = target: human RAR-related Orphan Receptor gamma (RORg), RORC (gene 6097) (UniProt P51449); test: ATG_RORg_TRANS: Attagene TRANS-FACTORIAL HepG2 Assay for human RAR-related Orphan Receptor gamma (RORg) (AID 2283011)
# human RAR-related Orphan Receptor gamma (RORg), RORC (gene 6097), sequence (P51449 whole entry, looked up, the tested form may be a part): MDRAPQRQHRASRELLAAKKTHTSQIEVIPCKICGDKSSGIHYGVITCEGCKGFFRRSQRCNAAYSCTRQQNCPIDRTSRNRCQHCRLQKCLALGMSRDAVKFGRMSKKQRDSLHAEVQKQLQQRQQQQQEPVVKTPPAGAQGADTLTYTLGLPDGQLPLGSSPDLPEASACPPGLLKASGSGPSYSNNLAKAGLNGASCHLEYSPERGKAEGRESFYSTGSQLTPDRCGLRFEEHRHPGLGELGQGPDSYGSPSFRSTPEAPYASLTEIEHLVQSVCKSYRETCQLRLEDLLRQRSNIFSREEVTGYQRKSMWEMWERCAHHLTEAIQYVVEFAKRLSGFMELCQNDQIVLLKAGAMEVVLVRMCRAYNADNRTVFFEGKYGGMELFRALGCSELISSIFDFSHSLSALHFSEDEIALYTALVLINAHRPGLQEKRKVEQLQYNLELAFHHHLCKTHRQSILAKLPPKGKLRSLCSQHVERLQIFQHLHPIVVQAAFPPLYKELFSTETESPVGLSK
# How it was run: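 First, HepG2 liver cells were transfected with GAL4-UAS-driven reporter constructs and the RORg-Gal4 fusion. Next, they were treated with chemical for 24 h. Finally, reporter mRNA was quantified by RT-PCR and capillary electrophoresis, with upward activity fitted against DMSO.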
# [7] = target: Retinoic acid receptor RXR-alpha (Homo sapiens) (UniProt P19793); test: ATG_RXRa_TRANS: Attagene TRANS-FACTORIAL HepG2 Assay for human Retinoid X Receptor alpha (RXRa) (AID 2283012)
# Retinoic acid receptor RXR-alpha (Homo sapiens), sequence (P19793 whole entry, looked up, the tested form may be a part): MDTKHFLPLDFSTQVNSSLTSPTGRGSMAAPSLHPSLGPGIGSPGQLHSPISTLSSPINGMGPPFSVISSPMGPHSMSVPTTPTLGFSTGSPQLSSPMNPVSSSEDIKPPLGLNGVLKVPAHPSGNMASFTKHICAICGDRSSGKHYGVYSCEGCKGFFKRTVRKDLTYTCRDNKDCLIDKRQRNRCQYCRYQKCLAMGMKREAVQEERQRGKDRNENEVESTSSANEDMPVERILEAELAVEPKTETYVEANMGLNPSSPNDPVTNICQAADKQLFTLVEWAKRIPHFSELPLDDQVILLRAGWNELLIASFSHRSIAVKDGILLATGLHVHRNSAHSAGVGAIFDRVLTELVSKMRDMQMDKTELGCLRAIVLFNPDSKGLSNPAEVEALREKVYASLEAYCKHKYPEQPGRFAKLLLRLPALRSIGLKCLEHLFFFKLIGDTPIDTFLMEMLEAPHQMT
# How it was run: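 Chimeric NR-GAL4 trans-activation in HepG2, 24 h treatment; reporter transcripts quantified by fluorescence on capillary electrophoresis, analysed for upward change from DMSO.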
# [8] = target: human Retinoid X Receptor beta (RXRb), RXRB (gene 6257) (UniProt P28702); test: ATG_RXRb_TRANS: Attagene TRANS-FACTORIAL HepG2 Assay for human Retinoid X Receptor beta (RXRb) (AID 2283013)
# human Retinoid X Receptor beta (RXRb), RXRB (gene 6257), sequence (P28702 whole entry, looked up, the tested form may be a part): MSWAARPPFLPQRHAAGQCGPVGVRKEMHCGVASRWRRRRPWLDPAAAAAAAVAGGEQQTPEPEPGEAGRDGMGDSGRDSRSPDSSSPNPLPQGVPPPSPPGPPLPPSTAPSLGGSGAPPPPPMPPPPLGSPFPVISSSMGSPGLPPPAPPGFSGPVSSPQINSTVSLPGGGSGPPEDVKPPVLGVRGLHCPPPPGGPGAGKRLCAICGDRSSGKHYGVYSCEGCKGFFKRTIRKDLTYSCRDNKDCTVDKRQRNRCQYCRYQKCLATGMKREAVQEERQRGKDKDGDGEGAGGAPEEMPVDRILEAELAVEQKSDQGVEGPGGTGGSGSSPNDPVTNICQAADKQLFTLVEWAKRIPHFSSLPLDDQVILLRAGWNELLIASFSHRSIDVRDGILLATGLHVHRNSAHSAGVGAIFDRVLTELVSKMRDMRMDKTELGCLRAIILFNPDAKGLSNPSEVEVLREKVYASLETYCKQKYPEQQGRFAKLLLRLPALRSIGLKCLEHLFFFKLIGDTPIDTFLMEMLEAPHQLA
# How it was run: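 After a 24 h incubation with test chemical, transfected HepG2 cells carrying NR-Gal4 fusions and GAL4-UAS reporter transcription units yield RNA whose reporter cDNA is FAM-labelled, HpaI-cut and sized by capillary electrophoresis; increases over DMSO are scored.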
# [9] = target: human Thyroid Receptor alpha (THRa1), THRA (gene 7067) (UniProt P10827); test: ATG_THRa1_TRANS: Attagene TRANS-FACTORIAL HepG2 Assay for human Thyroid Receptor alpha (THRa1) (AID 2283014)
# human Thyroid Receptor alpha (THRa1), THRA (gene 7067), sequence (P10827 whole entry, looked up, the tested form may be a part): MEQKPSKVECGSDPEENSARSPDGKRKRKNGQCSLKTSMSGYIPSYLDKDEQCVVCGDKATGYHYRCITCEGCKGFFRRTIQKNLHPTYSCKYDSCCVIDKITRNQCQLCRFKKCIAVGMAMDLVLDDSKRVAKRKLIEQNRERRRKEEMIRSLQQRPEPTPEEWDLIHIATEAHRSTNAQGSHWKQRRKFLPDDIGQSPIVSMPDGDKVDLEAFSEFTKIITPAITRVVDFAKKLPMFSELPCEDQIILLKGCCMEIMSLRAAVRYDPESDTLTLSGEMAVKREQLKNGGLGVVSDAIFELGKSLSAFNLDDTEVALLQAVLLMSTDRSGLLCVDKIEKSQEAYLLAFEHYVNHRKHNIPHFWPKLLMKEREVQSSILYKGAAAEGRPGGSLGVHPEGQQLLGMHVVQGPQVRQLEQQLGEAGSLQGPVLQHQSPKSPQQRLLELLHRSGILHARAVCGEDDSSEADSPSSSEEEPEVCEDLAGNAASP
# How it was run: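 Reporter transcript induction, read by capillary electrophoresis of 6-FAM-labelled RT-PCR products, reflects activity of a transfected THRa1-Gal4 fusion in HepG2 liver cells. Cells were dosed for 24 h; activity was fitted in the positive direction against DMSO.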
# [10] = target: human Peroxisome Proliferator-activated Receptor delta (PPARd), PPARD (gene 5467) (UniProt Q03181); test: ATG_PPARd_TRANS: Attagene TRANS-FACTORIAL HepG2 Assay for human Peroxisome Proliferator-activated Receptor delta (PPARd) (AID 2283002)
# human Peroxisome Proliferator-activated Receptor delta (PPARd), PPARD (gene 5467), sequence (Q03181 whole entry, looked up, the tested form may be a part): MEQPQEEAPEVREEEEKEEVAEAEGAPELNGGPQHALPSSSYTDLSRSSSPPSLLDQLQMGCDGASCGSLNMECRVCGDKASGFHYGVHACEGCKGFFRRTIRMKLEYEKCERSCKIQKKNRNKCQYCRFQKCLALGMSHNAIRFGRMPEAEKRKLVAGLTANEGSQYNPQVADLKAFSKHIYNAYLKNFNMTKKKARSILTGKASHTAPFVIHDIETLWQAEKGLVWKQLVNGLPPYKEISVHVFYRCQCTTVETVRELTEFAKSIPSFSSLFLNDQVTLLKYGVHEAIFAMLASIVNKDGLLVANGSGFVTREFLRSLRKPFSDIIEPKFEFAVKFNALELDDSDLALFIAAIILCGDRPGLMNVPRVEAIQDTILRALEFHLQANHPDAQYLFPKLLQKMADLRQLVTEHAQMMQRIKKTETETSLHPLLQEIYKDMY
# How it was run: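 Multiplexed trans-activation format: HepG2 liver cells expressing exogenous NR-Gal4 chimeras and GAL4-UAS reporters were exposed for 24 h. Reporter mRNA was detected by RT-PCR with capillary electrophoresis fluorescence; activity fitted as gain of signal relative to DMSO.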
# [11] = target: Retinoic acid receptor alpha (Homo sapiens) (UniProt P10276); test: ATG_RARa_TRANS: Attagene TRANS-FACTORIAL HepG2 Assay for human Retinoic Acid Receptor alpha (RARa) (AID 2283005)
# How it was run: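 HepG2 cells transiently transfected with multiple reporter units expressing chimeric RARα-GAL4 fusion, with GAL4-UAS-driven reporters. After 24 h compound exposure, reporter mRNA induction quantified by RT-PCR and capillary electrophoresis with fluorescent labeling; gain-of-signal fitted relative to DMSO control.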
# [12] = target: human RAR-related Orphan Receptor beta (RORb), RORB (gene 6096) (UniProt Q92753); test: ATG_RORb_TRANS: Attagene TRANS-FACTORIAL HepG2 Assay for human RAR-related Orphan Receptor beta (RORb) (AID 2283010)
# human RAR-related Orphan Receptor beta (RORb), RORB (gene 6096), sequence (Q92753 whole entry, looked up, the tested form may be a part): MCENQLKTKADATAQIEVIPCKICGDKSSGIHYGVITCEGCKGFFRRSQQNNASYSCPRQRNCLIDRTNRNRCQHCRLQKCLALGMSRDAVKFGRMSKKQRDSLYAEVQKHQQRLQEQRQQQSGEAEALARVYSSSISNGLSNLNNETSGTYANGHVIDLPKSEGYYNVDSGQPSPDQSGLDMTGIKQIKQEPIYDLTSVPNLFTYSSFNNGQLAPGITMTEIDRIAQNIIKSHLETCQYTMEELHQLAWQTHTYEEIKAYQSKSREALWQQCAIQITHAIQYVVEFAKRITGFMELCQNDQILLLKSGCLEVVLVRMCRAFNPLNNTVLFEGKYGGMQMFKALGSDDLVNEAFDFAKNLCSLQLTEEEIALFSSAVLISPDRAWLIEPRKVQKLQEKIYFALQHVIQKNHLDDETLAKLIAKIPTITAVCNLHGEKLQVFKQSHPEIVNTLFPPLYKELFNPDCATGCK
# How it was run: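 Multiplexed transcription-factor reporter assay: HepG2 cells transiently carrying NR-Gal4/GAL4-UAS constructs, 24 h treatment, mRNA quantified by RT-PCR plus capillary electrophoresis fluorescence; activity scored as induction over DMSO.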
# [13] = read-out: Intercellular Adhesion Molecule 1 (ICAM1), ICAM1 (gene 3383); test: BSK_3C_ICAM1: BioMAP Diversity Plus: 3C Assay for Intercellular Adhesion Molecule 1 (ICAM1) Biomarker Activity (AID 2283003; active = hit-call score of the fitted dose curve at least 0.9, where 1 is the maximum; inactive = score below 0.9); conditions: primary human endothelial cells (HUVEC); actives raise or lower the signal
# How it was run: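 Using DMSO as baseline, bidirectional curve fitting was applied to ICAM-1 ELISA signals from HUVEC in the 3C system, measured 24 h after compound addition.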
# [14] = BSK_3C_Proliferation: Cell Proliferation Assessment in the BioMAP Diversity Plus: 3C Assay (AID 2283006; active = hit-call score of the fitted dose curve at least 0.9, where 1 is the maximum; inactive = score below 0.9); conditions: primary human endothelial cells (HUVEC)
# How it was run: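 Measured here: sulforhodamine B (0.1%) staining of TCA-fixed sub-confluent umbilical vein endothelial cultures 48 h post-dosing, absorbance 560 nm. DMSO served as negative control and baseline; both signal gain and loss were modelled.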
# [15] = read-out: E-selectin (Homo sapiens) (UniProt P16581); test: BSK_3C_Eselectin: BioMAP Diversity Plus: 3C Assay for Eselectin Biomarker Activity (AID 2283015; active = hit-call score of the fitted dose curve at least 0.9, where 1 is the maximum; inactive = score below 0.9;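 note: cell surface E-selectin protein quantified by ELISA 24 h after dosing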); conditions: primary human endothelial cells (HUVEC); actives raise or lower the signal
# How it was run: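 ELISA read-out of E-selectin on endothelial monolayers after 24 h chemical treatment. Human umbilical vein primary cells served as the system, with DMSO defining baseline activity for bidirectional fitting.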
# [16] = read-out: Interleukin-1 alpha (IL1a), IL1A (gene 3552); test: BSK_BE3C_IL1a: BioMAP Diversity Plus: BE3C Assay for Interleukin-1 alpha (IL1a) Biomarker Activity (AID 2283016; active = hit-call score of the fitted dose curve at least 0.9, where 1 is the maximum; inactive = score below 0.9); conditions: primary human bronchial epithelial cells; actives raise or lower the signal
# How it was run: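 Measured in human lung primary bronchial epithelial cells: IL-1a by ELISA at 24 h after dosing, with bidirectional fitting against DMSO.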
# [17] = read-out: Monocyte Chemoattractant Protein-1 (MCP1), CCL2 (gene 6347); test: BSK_3C_MCP1: BioMAP Diversity Plus: 3C Assay for Monocyte Chemoattractant Protein-1 (MCP1) Biomarker Activity (AID 2283017; active = hit-call score of the fitted dose curve at least 0.9, where 1 is the maximum; inactive = score below 0.9); conditions: primary human endothelial cells (HUVEC); actives raise or lower the signal
# How it was run: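 ELISA read-out of MCP-1 from human umbilical vein endothelial cell cultures harvested 24 h post-dosing. Gain or loss of signal was fitted relative to DMSO.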
# [18] = read-out: Monocyte Chemoattractant Protein-1 (MCP1), CCL2 (gene 6347); test: BSK_4H_MCP1: BioMAP Diversity Plus: 4H Assay for Monocyte Chemoattractant Protein-1 (MCP1) Biomarker Activity (AID 2283018; active = hit-call score of the fitted dose curve at least 0.9, where 1 is the maximum; inactive = score below 0.9); conditions: primary human endothelial cells (HUVEC); actives raise or lower the signal
# How it was run: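 Primary human umbilical vein endothelium is exposed to chemical for 24 h before MCP-1 is assayed by ELISA. Concentration-response fitted bidirectionally relative to DMSO.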
# [19] = read-out: Human Leukocyte Antigen - DR isotype (HLADR), HLA-DRA (gene 3122); test: BSK_3C_HLADR: BioMAP Diversity Plus: 3C Assay for Human Leukocyte Antigen - DR isotype (HLADR) Biomarker Activity (AID 2283019; active = hit-call score of the fitted dose curve at least 0.9, where 1 is the maximum; inactive = score below 0.9;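 note: ELISA of cell-surface HLA-DR on HUVEC 24 h after dosing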); conditions: primary human endothelial cells (HUVEC); actives raise or lower the signal
# How it was run: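 ELISA readout of surface HLA-DR on human umbilical vein endothelium, taken 24 h after chemical treatment. Gain- and loss-of-signal were both fitted relative to DMSO.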
structure (smiles),measurement,setting,value
CC(=O)CCC1=C(C)CCCC1(C)C,outcome,[1],inactive
same,outcome,[2],inactive
same,outcome,[3],inactive
same,AC50,[4],6.98 µM (active)
same,outcome,[5],inactive
same,outcome,[6],inactive
same,outcome,[7],inactive
same,AC50,[8],19.6 µM (active)
same,outcome,[9],inactive
O=C(OCc1ccccc1)c1ccc(O)cc1,outcome,[1],inactive
same,AC50,[3],49.9 µM (active)
same,AC50,[4],63.2 µM (active)
same,outcome,[7],inactive
same,outcome,[8],inactive
CC(C)OC(=O)c1ccccc1,outcome,[10],inactive
same,outcome,[2],inactive
same,outcome,[11],inactive
same,outcome,[5],inactive
same,outcome,[12],inactive
same,outcome,[6],inactive
same,outcome,[7],inactive
Nc1ccnc(=O)[nH]1,outcome,[1],inactive
same,outcome,[3],inactive
same,outcome,[12],inactive
same,outcome,[6],inactive
same,outcome,[8],inactive
CCc1cccc(C)c1N(C(=O)CS(=O)(=O)O)C(C)COC (stereo not drawn),outcome,[10],inactive
same,outcome,[13],inactive
same,outcome,[11],inactive
same,outcome,[14],inactive
same,outcome,[3],inactive
same,AC50,[4],27.6 µM (active)
same,outcome,[5],inactive
same,outcome,[12],inactive
same,outcome,[8],inactive
same,outcome,[9],inactive
same,outcome,[15],inactive
same,outcome,[16],inactive
same,outcome,[17],inactive
same,outcome,[18],inactive
same,outcome,[19],inactive
COc1nccnc1CC(C)C,outcome,[10],inactive
same,outcome,[2],inactive
same,outcome,[4],inactive
same,outcome,[5],inactive
same,outcome,[6],inactive
same,outcome,[9],inactive
CCC(C)C(=O)OCCc1ccccc1 (stereo not drawn),outcome,[1],inactive
same,outcome,[4],inactive
same,outcome,[6],inactive
same,outcome,[7],inactive
same,outcome,[8],inactive
same,outcome,[9],inactive
COC(=O)CC(C)CCC=C(C)C (stereo not drawn),outcome,[1],inactive
same,outcome,[3],inactive
same,outcome,[12],inactive
same,outcome,[7],inactive
same,outcome,[8],inactive
CCC(=O)C1CC(C(C)C)CC=C1C (stereo not drawn),outcome,[10],inactive
same,outcome,[11],inactive
same,AC50,[3],58.3 µM (active)
same,outcome,[5],inactive
same,outcome,[12],inactive
same,outcome,[6],inactive
same,outcome,[7],inactive
CCCCOCCOC(=O)COc1ccc(Cl)cc1Cl,outcome,[1],inactive
same,outcome,[3],inactive
same,outcome,[12],inactive
same,outcome,[6],inactive
CC(CC(C)C)=NO,outcome,[10],inactive
same,outcome,[11],inactive
same,outcome,[12],inactive
same,outcome,[6],inactive
